# Screening data (PubChem BioAssay)
# The list is not random: actives were taken first. Their share in the collection is about 19%.
# IL1B secr inh = inhibitors of inflammasome signaling (IL-1 beta secretion). THP-1 LPS/ATP IL-1B secretion, AlphaLISA, 16 h; active compounds read low. activity change, % at 57.5 µM. hit rate 4.7% among 360,000. AID 743279; in the data active = activity change below about -50%; inconclusive = mostly about -30% to -49%
#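 Secreted IL-1B measured by AlphaLISA bead assay after 16 h compound exposure of THP-1 cells; compounds (final up to 57.5 uM) added 1 h before LPS (250 ng/mL) and ATP (1.25 mM) stimulation; lower signal means less secretion.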
# ELG1 DNA repair = blocks ELG1-dependent DNA repair in HEK293T cells; Potency, µM (top dose mostly 46.1 µM), most hits filed as inhibitors; AID 504467; hit rate 2.3% among 330,000; HEK293T ELG1-luciferase reporter, luminescence, 16 h; DNA damage induced by 5-fluorouridine; note: nearly all actives have a fitted effect of over 55% in size
#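 Cells (2,000 per well) received 5-fluorouridine plus test compound or DMSO and were incubated 16 hr at 37 °C, 5% CO2. Luciferase activity was read by luminescence 30 min after ONE-Glo addition; signal suppression marked inhibition of damage-induced ELG1 function.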
# TDP1 block = inhibitors of human tyrosyl-DNA phosphodiesterase TDP1; Q9NUW8; recombinant TDP1, AlphaScreen DNA substrate cleavage; Potency, µM (doses to about 130 µM), actives largely listed as inhibitors; hit rate 0.28% among 350,000; AID 485290; note: nearly all actives have a fitted effect of over 40% in size
# Target sequence (Q9NUW8 whole entry, looked up): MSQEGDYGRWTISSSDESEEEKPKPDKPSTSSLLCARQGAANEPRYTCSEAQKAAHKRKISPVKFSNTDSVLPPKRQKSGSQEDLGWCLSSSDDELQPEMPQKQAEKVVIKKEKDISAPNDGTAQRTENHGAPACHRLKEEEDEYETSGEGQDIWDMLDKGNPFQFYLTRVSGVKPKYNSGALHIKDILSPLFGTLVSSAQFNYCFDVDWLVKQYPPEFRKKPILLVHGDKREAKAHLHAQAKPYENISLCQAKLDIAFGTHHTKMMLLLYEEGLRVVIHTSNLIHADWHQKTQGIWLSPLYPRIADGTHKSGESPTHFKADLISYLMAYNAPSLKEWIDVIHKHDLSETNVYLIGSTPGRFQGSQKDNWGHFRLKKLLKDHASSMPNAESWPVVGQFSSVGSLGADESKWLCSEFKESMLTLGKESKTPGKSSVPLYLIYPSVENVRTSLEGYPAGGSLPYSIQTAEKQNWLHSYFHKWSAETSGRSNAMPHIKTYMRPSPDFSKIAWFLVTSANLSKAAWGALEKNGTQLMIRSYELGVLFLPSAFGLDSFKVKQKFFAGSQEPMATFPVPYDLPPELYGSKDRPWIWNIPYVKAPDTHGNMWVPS
#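 Signal: AlphaScreen proximity between streptavidin donor and anti-FITC acceptor beads on intact substrate. Reaction: Tdp1 1 nM, substrate 15 nM final, 5 min RT after 15 min compound preincubation.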
# TDP1 cell noCPT = qHTS for Inhibitors of human tyrosyl-DNA phosphodiesterase 1 (TDP1): qHTS in cells in absence of CPT | DT40 Tdp1-/- hTDP1 cells, no CPT, ATP luminescence, 48 h | Potency, µM (series often up to 46.2 µM), most hits filed as inhibitors | hit rate 15% among 420,000; note: nearly all actives have a fitted effect of over 55% in size
#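 Readout: luminescence from CellTiter-Glo after 30 min in the dark at RT. Cells: DT40 Tdp1-/- with stable hTDP1, 400/well. Exposure: compounds alone, ≥48 hr, 37 °C.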
# Giardia killer = kills Giardia lamblia; Giardia lamblia trophozoite viability; activity change, % at 7.66 µM, hits read low; hit rate 0.15% among 340,000; AID 540267; in the data active = activity change below about -80%; inconclusive = between about -30% and that limit;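 note: parasites exposed to compound for two days anaerobically before the ATP read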
#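 Luminescence from cellular ATP indicates surviving trophozoites (100 cells/well) following 48 hrs anaerobic compound treatment at 37 deg C; signal develops 15-30 min at room temperature.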
# DT40 TDP1 CPT = DT40-hTDP1 cell growth loss with CPT | chicken DT40 Tdp1-/-;hTDP1 cells + 20 nM CPT, ATP luminescence, 48 h | Potency, µM (series often up to 46.2 µM), actives largely listed as inhibitors | hit rate 12% among 420,000 | AID 686979; note: nearly all actives have a fitted effect of over 55% in size
#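 Chicken DT40 Tdp1-/- cells stably complemented with human TDP1 were seeded at 400 cells/well in medium containing 20 nM camptothecin, exposed to pin-transferred compounds, and grown at 37 °C for at least 48 hr. Viability was read as ATP luminescence.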
# Hits are given with their value; i = inactive; ? = inconclusive; nt = no result shown; [ ] = another dose, or the depositor's remark. Unless noted, calls come from the whole dose curve; as a rule, active = well fitted curve in the direction sought with a large enough effect; inconclusive = small, poorly fitted or top-dose-only effect, or another doubt; inactive = no such curve, though single readings can be large; an effect the other way counts as inactive or inconclusive.
SMILES,IL1B secr inh,ELG1 DNA repair,TDP1 block,TDP1 cell noCPT,Giardia killer,DT40 TDP1 CPT
Cc1coc2c1c(C)cc1oc(=O)c(CC(=O)N[C@@H](CC(C)C)C(=O)O)c(C)c12,i,i,nt,i,i,i
Cc1ccc(NC(=S)N(C)C(c2ccccc2)c2ccccc2)cc1C,i,13µM,nt,23.1µM,i,?
CCOc1ccc(NC(=O)NC(=O)N(C(C)C)S(C)(=O)=O)cc1,i,i,i,i,i,?
O=C(Cc1ccccc1)Nc1nc(-c2cccc([N+](=O)[O-])c2)cs1,i,i,i,?,i,i
CCOC(=O)C1CCN(C(=O)Cn2c(=O)cc(C)c3c(C)nn(C)c32)CC1,nt,nt,i,18µM,nt,26µM
c1ccc(COn2nnc3ccccc32)c(COn2nnc3ccccc32)c1,?,?,i,10.3µM,i,18.4µM
O=C(Nc1nnc(-c2ccc3c(c2)CCCC3)o1)c1ccccc1Cl,i,?,i,16µM,i,?
COC(=O)c1ccc(N=C2S/C(=C\c3cc(C)n(-c4cccnc4)c3C)C(=O)N2C)cc1,?,?,i,18µM,i,?
CCC(C(=O)Nc1ccccc1OC)n1c(C(=O)OC)cc2sc(Cl)cc21 (configuration not stated),nt,nt,i,?,nt,i
CCN(CC)CCNC(=O)c1cccc(NC(=O)C(=O)c2cc(Br)ccc2NC(C)=O)c1,i,i,i,i,i,i
Cc1ccc(S(=O)(=O)N2CCC(C(=O)OCC(=O)N(Cc3ccccc3)C(C)(C)C)CC2)cc1C,i,?,nt,?,i,?
CCc1cc2ccc(OC)cc2nc1SCC(=O)N1CCN(C(=O)c2ccco2)CC1,i,21µM,nt,i,i,?
COc1cc(NC(=O)c2ccccc2)c(OC)cc1NC(=O)Cc1ccc(F)cc1,i,i,nt,20.6µM,i,i
COc1ccc(CN2CCN(C3CCC3)CC2CCO)c(F)c1 (configuration not stated),i,i,i,i,i,i
Fc1ccc(Nc2nc(-c3cccc(Cl)c3)c3c(n2)-c2ccccc2OC3)cc1,nt,nt,i,?,nt,i
CC(C)C[C@@H](CN1CCC[C@@H]1CN1C(=S)NC[C@@H]1Cc1ccccc1)N1C[C@H](Cc2ccc(O)cc2)N(CC2CCCCCC2)C1=S,i,nt,nt,18.4µM,nt,13µM
CCS(=O)(=O)N1CCN(S(=O)(=O)c2ccc3c(c2)OCCO3)CC1,i,i,i,i,i,i
O=C(Nc1cccnc1)c1cccc(-c2cc3ccccc3oc2=O)c1,i,?,i,i,?,i
COc1ccccc1NS(=O)(=O)c1cc(NC(=O)c2sccc2C)ccc1N1CCCC1,i,i,i,?,i,?
CS(=O)(=O)N1CCc2cc(C(=O)N3CCN(c4ccccc4F)CC3)ccc21,i,i,i,?,i,?
Cc1ccc(CNC(=O)C2CCCN(c3nc4c(C)cc(C)cc4s3)C2)cc1 (configuration not stated),nt,nt,i,i,nt,i
O=c1c2ccccc2oc2ccc(Oc3ccccc3)cc12,i,?,nt,?,i,?
O=C(CCCc1nc(-c2ccc(Cl)cc2)no1)Nc1cccnc1,i,?,i,15µM,i,16µM
CN(CCn1ccnc1)Cc1cn(-c2ccccc2)nc1-c1ccc2c(c1)OCO2,i,i,i,i,i,i
CCc1ccc(-c2cc(C)no2)cc1S(=O)(=O)N1CCN(C(=O)c2ccco2)CC1,i,?,i,21µM,i,i
SMILES,IL1B secr inh,ELG1 DNA repair,TDP1 block,TDP1 cell noCPT,Giardia killer,DT40 TDP1 CPT
COc1ccc(Cc2nnc(N)s2)cc1OC,i,i,i,i,i,i
CCOC(=O)c1c2c(n(-c3ccc(OC)cc3)c1C)C(=O)C(=O)c1ccccc1-2,i,nt,nt,2.1µM,i,3.3µM
COc1cc([C@@H]2c3cc4c(cc3[C@@H](O[C@@H]3O[C@H]5CO[C@@H](C)O[C@@H]5[C@@H](O)[C@H]3O)[C@@H]3COC(=O)[C@@H]23)OCO4)cc(OC)c1O,nt,nt,i,0.13µM,nt,?
Cc1cccc(OCC(=O)Nc2nc3ccc([N+](=O)[O-])cc3s2)c1C,i,i,i,?,i,25.9µM
Cc1nn(-c2ccccn2)c2c1C(c1ccsc1)C1=C(CCCC1=O)N2 (configuration not stated),i,?,i,?,i,?
Cc1cccnc1C(NC(=O)C1CCN(Cc2ccccc2)CC1)c1ccc(F)cc1 (configuration not stated),i,nt,nt,?,nt,?
COc1ccc2c(c1)c1ccccc1n2C,i,?,i,?,i,i
COc1cccc(C(O)c2nc(-c3cccc4cccnc34)cs2)c1 (configuration not stated),i,nt,nt,i,nt,?
C[C@H](NC(=O)c1nc[nH]c1C(=O)NC(c1ccccc1)c1ccccc1)C(=O)OC(C)(C)C,?,i,i,?,i,i
O=C1COc2cc(S(=O)(=O)CCC(=O)NC3CCCCC3)c(Cl)cc2N1,nt,nt,i,nt,nt,nt
CCOC(=O)c1c(S(=O)(=O)N2CCCC(C(=O)N3CCN(c4ccccc4)CC3)C2)c(C)n(C)c1C (configuration not stated),nt,nt,i,?,nt,14.6µM
COc1ccc(Br)cc1C(=O)Nc1cccc(NC(=O)c2ccco2)c1,i,20.6µM,i,18.4µM,i,?
O=C(CN1CCN(c2cccc(C(F)(F)F)c2)CC1)NCc1ccccc1,-55,i,i,?,i,i
CCN1CCN(c2ccc(S(=O)(=O)N3CCOCC3)cc2NC(=O)/C=C/c2ccc([N+](=O)[O-])cc2)CC1,-106.0,i,nt,2.91µM,i,?
CC(=O)c1ccc(N2CCN(C(=O)c3ccco3)C(C)C2)c(F)c1 (configuration not stated),i,i,i,26µM,i,?
CCOC(=O)CSc1c(-c2ccc(Cl)cc2)[nH]c2ccccc12,i,i,i,?,i,?
COC1=CC(=O)c2nc(Cl)ccc2C1=O,-111,nt,nt,1µM,nt,0.58µM
CC(C)c1ccc(NC(=S)NC2CCN(Cc3ccccc3)CC2)cc1,-89,i,i,23µM,i,?
COc1ccc(NS(=O)(=O)c2cccc(C(=O)NCc3ccco3)c2)cc1,i,i,nt,?,i,i
COCOc1cccc(CN2CCC2(C)C(=O)Nc2ccc(OC)c(OC)c2)c1 (configuration not stated),i,nt,nt,23.1µM,nt,16.4µM
O=C(NCc1ccco1)c1cc(S(=O)(=O)N2CCCc3ccccc32)ccc1Cl,i,i,i,13µM,i,15µM
CCOC(=O)c1cc(-c2ccc(C)cc2)n(CCC(=O)Nc2ccc(C(C)C)cc2)c1C,nt,nt,i,5.2µM,nt,5.2µM
Cc1ccc2nc(-c3ccncc3)c(Nc3ccccc3)n2c1,i,i,i,?,i,?
Cc1cccc(N2CCN(CCNC(=O)C3COc4ccccc4C3)CC2)c1C (configuration not stated),nt,nt,i,23.1µM,nt,?
C=CCNCCCCOc1cccc(Br)c1,-65,i,i,i,i,i
CCOc1cc(CNC(=O)c2ccc3nc(CCc4ccccc4)oc3c2)ccc1OC,nt,nt,i,?,nt,i
COc1ccc(CNC(=O)c2cccc3c(-c4cccnc4)coc23)cc1OC,i,nt,nt,1.5µM,nt,1.2µM
